The panel holds about 83,000 compounds, 20% with a hit somewhere; the sample as a whole holds those more often.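 Treatment: one concentration, 48 hours, 96-well format. Scoring: percent growth, with anything below 10 considered active.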 Unmarked numbers belong to inactive results. Activity calls are given as the source filed them.

Among the test systems are HCT-15 colon; HT29 colon; SNB-75 CNS; SNB-19 CNS; U251 CNS; PC-3 prostate; SK-MEL-5 melanoma; UACC-62 melanoma; LOX IMVI melanoma; SK-MEL-28 melanoma; SK-MEL-2 melanoma; EKVX NSCLC; SN12C renal; TK-10 renal; ACHN renal; CAKI-1 renal; A498 renal; CCRF-CEM leukemia; UO-31 renal; MOLT-4 leukemia.
Common to all, as to assay: NCI-60 one-dose screen, 48 h (100 = growth as untreated, 0 = no growth, -100 = all killed)
Holding throughout (details): 10 µM

Turning to `COc1cc(Cn2c(C(F)(F)F)cc3c(Cl)ncnc32)ccn1`, the growth in the test on HCT-15 colon was -48.3% (active); in the test on HT29 colon, 69.7%; in the test with SNB-75 CNS it was -60.9% (active); in the test with SNB-19 CNS it was -8.63% (active); with U251 CNS it was 12.7%; with PC-3 prostate, 29.3%. Besides, the growth in the test with SK-MEL-5 melanoma is -20.4% (active); in the test with UACC-62 melanoma, 0.529% (active); in the test with LOX IMVI melanoma it was -100% (active); in the test on SK-MEL-28 melanoma, 27.9%; in the test on SK-MEL-2 melanoma, -81.7% (active); in the test on EKVX NSCLC it was 73%. Further, the growth was 51.3% with SN12C renal; 97.1% in the test on TK-10 renal; 74.8% with ACHN renal; -57.6% (active) in the test with CAKI-1 renal; 103% in the test on A498 renal; -14.3% (active) with CCRF-CEM leukemia.
On to `O=C1CCC(N2Cc3cc(CC(=O)Nc4ccc(N5CCCCC5)cc4)ccc3C2=O)C(=O)N1` (centres undefined), for which the growth was 7.29% (active) in the test on HCT-15 colon; 77.4% with HT29 colon; 55.7% with SNB-75 CNS; 49.2% with SNB-19 CNS; 88.6% with U251 CNS; 26.7% in the test on PC-3 prostate. Also, the growth in the test on SK-MEL-5 melanoma is 38.8%; with UACC-62 melanoma, 78.1%; in the test on LOX IMVI melanoma, 105%; in the test on SK-MEL-28 melanoma it was 76.4%; with SK-MEL-2 melanoma it was 74.7%; in the test with EKVX NSCLC, 83.4%. For the same compound, the growth was 46.7% with SN12C renal; 21% in the test with UO-31 renal; 92.4% with ACHN renal; 12.7% in the test on A498 renal; 16.9% in the test on CCRF-CEM leukemia; -7.39% (active) in the test on MOLT-4 leukemia.
Consider `O=C(Nc1ccc(Cl)c([N+](=O)[O-])c1)Nc1ccc(Cl)c([N+](=O)[O-])c1`, for which the growth is 7.01% (active) in the test on HCT-15 colon; 13.1% in the test on HT29 colon; 61.2% in the test on SNB-75 CNS; 10.8% in the test on SNB-19 CNS; 10.6% with U251 CNS; 10.4% with PC-3 prostate. Also, the growth in the test with SK-MEL-5 melanoma was -26.7% (active); in the test on UACC-62 melanoma, 3.62% (active); in the test with LOX IMVI melanoma, -8.77% (active); in the test with SK-MEL-28 melanoma, 8.08% (active); in the test with SK-MEL-2 melanoma, 30.7%; in the test with EKVX NSCLC, 17.8%. The growth was 1.65% (active) in the test on SN12C renal; -2.65% (active) with UO-31 renal; 4.21% (active) in the test with ACHN renal; 8.32% (active) in the test with CAKI-1 renal; 20.1% in the test with A498 renal; 14.2% in the test on CCRF-CEM leukemia. In the test on MOLT-4 leukemia, the growth is 21.7%.
As to `Cc1nn(-c2ccccc2)c2ncn(CC(=O)N/N=C/c3c[nH]c4ccccc34)c(=O)c12`, the growth in the test with HCT-15 colon was 89.2%; with HT29 colon it was 99.5%; with SNB-75 CNS, 78.5%; with SNB-19 CNS it was 91.5%; in the test on U251 CNS, 83.8%; with PC-3 prostate, 65.4%. Further, the growth was 85.5% in the test with SK-MEL-5 melanoma; 80.7% in the test on UACC-62 melanoma; 84.4% in the test on LOX IMVI melanoma; 114% in the test with SK-MEL-28 melanoma; 86.3% with SK-MEL-2 melanoma; 61.2% in the test with EKVX NSCLC. Moreover, the growth with SN12C renal is 89.7%; in the test on TK-10 renal, 107%; in the test on ACHN renal, 85.2%; in the test on CAKI-1 renal it was 71.9%; in the test with A498 renal, 79.5%; in the test with CCRF-CEM leukemia, 85%. In the test with MOLT-4 leukemia, the growth was 55.8%.
On to `CN1C/C(=C\c2ccc(O)cc2O)c2[o+]c3cc(O)ccc3cc2C1`, for which the growth with HCT-15 colon was 21.9%; in the test on HT29 colon it was 44.4%; in the test on SNB-75 CNS, 60.5%; in the test on SNB-19 CNS, 42.1%; with U251 CNS, 14%; in the test with PC-3 prostate, 65.8%. Moreover, the growth with SK-MEL-5 melanoma was 57.9%; with UACC-62 melanoma it was 47.5%; in the test with LOX IMVI melanoma, -66.7% (active); in the test with SK-MEL-28 melanoma, 17.3%; in the test with SK-MEL-2 melanoma, 46.5%; in the test on EKVX NSCLC, 78%. Also, the growth with SN12C renal is 39.9%; in the test with UO-31 renal it was 63.6%; in the test on ACHN renal, 71.9%; in the test with CAKI-1 renal it was 70.1%; in the test with A498 renal, 117%; in the test on CCRF-CEM leukemia, 41.1%. In addition, the growth in the test with MOLT-4 leukemia was 37.8%.
`CCOc1ccc2ncc(C#Cc3cncc(C(=O)Nc4ccc(CN5CCN(C)CC5)c(C(F)(F)F)c4)c3)n2n1`: the growth was -86.1% (active) in the test on HCT-15 colon; -51% (active) in the test on HT29 colon; -88.8% (active) with SNB-75 CNS; -63.3% (active) in the test on SNB-19 CNS; -41.5% (active) in the test on U251 CNS; -34.9% (active) in the test on PC-3 prostate. For the same compound, the growth in the test with SK-MEL-5 melanoma is -83.4% (active); with UACC-62 melanoma it was -71.3% (active); with LOX IMVI melanoma, -80% (active); in the test on SK-MEL-28 melanoma, -83.1% (active); in the test with SK-MEL-2 melanoma it was -75.7% (active); in the test on EKVX NSCLC, -65.8% (active). Besides, the growth in the test on SN12C renal is -82.9% (active); in the test on UO-31 renal, -65.8% (active); in the test with ACHN renal, -87% (active); in the test on CAKI-1 renal, 30.4%; in the test on A498 renal, 15.9%; with CCRF-CEM leukemia, 7.96% (active). Moreover, the growth in the test on MOLT-4 leukemia was -8.54% (active).
On to `CN1C(=O)N(C)C2SC(N/N=C/c3ccc(F)cc3)=NC21` (centres undefined), for which the growth is 26.1% in the test on HCT-15 colon; 16.2% with HT29 colon; 23.7% in the test with SNB-75 CNS; 43.1% in the test on SNB-19 CNS; 35.4% in the test with U251 CNS; 66.2% with PC-3 prostate. In addition, the growth with SK-MEL-5 melanoma is 26.8%; in the test on UACC-62 melanoma, 18.4%; with LOX IMVI melanoma, 40%; with SK-MEL-28 melanoma, 63.5%; in the test with SK-MEL-2 melanoma, 26.5%; with EKVX NSCLC it was 77.2%. Moreover, the growth with SN12C renal was 52.5%; with UO-31 renal, 47.7%; with ACHN renal, 60.1%; in the test with CAKI-1 renal it was 46.3%; with A498 renal, 57.6%; in the test with CCRF-CEM leukemia it was 40.3%. In the test on MOLT-4 leukemia, the growth was 45.4%.
In the case of `O=C(Nc1ccc(OCC(=O)c2ccccc2)cc1)Nc1ccc(Cl)c(C(F)(F)F)c1`, the growth is 17.8% with HCT-15 colon; 29.3% in the test with HT29 colon; 3.5% (active) in the test with SNB-75 CNS; 15.7% in the test on SNB-19 CNS; 25.8% with U251 CNS; 6.92% (active) in the test with PC-3 prostate. The growth in the test on SK-MEL-5 melanoma was -61.2% (active); in the test on UACC-62 melanoma, -21.3% (active); in the test on LOX IMVI melanoma, -24.4% (active); in the test with SK-MEL-28 melanoma it was 4.82% (active); in the test with SK-MEL-2 melanoma, -53.7% (active); with EKVX NSCLC it was 17.2%. Also, the growth is 24.9% with SN12C renal; 49.2% in the test with TK-10 renal; 18.1% with ACHN renal; 20.2% in the test with CAKI-1 renal; 17.1% in the test with A498 renal; 9.86% (active) with CCRF-CEM leukemia.

The values above are taken from PubChem BioAssay (NCI).
